# Laboratory results published in paper PMC11006913.
# Residue numbers refer to the chain shown, from its start.
# How the values were obtained:
# Test in all cases: PBM; 200 nM protein, PBS
# Conditions in all cases: dsDNA, one strand shown
# [1] = biological target: HOXB9 (Homo sapiens, UniProt P17482 171-250, T197M)
# [2] = biological target: T1, PAX4 (Homo sapiens, UniProt O43316 9-242, R200K)
# T1 sequence: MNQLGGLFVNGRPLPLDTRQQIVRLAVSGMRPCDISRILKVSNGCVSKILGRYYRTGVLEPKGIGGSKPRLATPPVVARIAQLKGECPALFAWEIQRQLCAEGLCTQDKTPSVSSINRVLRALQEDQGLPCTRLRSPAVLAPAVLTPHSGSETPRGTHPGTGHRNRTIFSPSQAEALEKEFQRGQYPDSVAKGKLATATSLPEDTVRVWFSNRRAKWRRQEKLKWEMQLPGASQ
# [3] = biological target: T2, PAX4 (Homo sapiens, UniProt O43316 9-242)
# T2 sequence: T1 sequence with K192R
# [4] = biological target: HOXB9 (Homo sapiens, UniProt P17482 171-250)
# HOXB9 (Homo sapiens, UniProt P17482 171-250), sequence (P17482 171-250): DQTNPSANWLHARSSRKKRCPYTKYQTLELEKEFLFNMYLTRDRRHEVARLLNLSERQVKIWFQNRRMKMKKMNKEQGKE
# [5] = biological target: MSX2 (Homo sapiens, UniProt P35548 130-214, R199I)
# MSX2 (Homo sapiens, UniProt P35548 130-214, R199I), sequence (P35548 130-214 R199I): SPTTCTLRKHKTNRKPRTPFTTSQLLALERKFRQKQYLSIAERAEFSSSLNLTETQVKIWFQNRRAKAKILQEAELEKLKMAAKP
# [6] = biological target: T3, PAX4 (Homo sapiens, UniProt O43316 9-242, R200Q)
# T3 sequence: T1 sequence with K192Q
# [7] = biological target: T4, PAX4 (Homo sapiens, UniProt O43316 9-242, F177V)
# T4 sequence: T1 sequence with F169V, K192R
# [8] = biological target: MSX2 (Homo sapiens, UniProt P35548 130-214)
# MSX2 (Homo sapiens, UniProt P35548 130-214), sequence (P35548 130-214): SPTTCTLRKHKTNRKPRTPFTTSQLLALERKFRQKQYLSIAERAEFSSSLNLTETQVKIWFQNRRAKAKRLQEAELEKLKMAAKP
# [9] = biological target: T5, PAX4 (Homo sapiens, UniProt O43316 9-242, F177Y)
# T5 sequence: T1 sequence with F169Y, K192R
# [10] = biological target: PROP1 (Homo sapiens, UniProt O75360 56-141)
# PROP1 (Homo sapiens, UniProt O75360 56-141), sequence (O75360 56-141): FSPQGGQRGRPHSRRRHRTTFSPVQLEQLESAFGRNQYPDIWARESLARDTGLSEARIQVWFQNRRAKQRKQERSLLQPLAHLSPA
# [11] = biological target: PROP1 (Homo sapiens, UniProt O75360 56-141, R99H)
# PROP1 (Homo sapiens, UniProt O75360 56-141, R99H), sequence (O75360 56-141 R99H): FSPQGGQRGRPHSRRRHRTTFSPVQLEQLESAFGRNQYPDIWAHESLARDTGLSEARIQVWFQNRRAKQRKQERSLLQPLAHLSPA
# [12] = biological target: HOXB9 (Homo sapiens, UniProt P17482 171-250, R186Q)
# HOXB9 (Homo sapiens, UniProt P17482 171-250, R186Q), sequence (P17482 171-250 R186Q): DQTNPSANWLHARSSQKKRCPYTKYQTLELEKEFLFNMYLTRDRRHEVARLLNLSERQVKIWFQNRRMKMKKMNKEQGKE
# [13] = biological target: PROP1 (Homo sapiens, UniProt O75360 56-141, F88S)
# PROP1 (Homo sapiens, UniProt O75360 56-141, F88S), sequence (O75360 56-141 F88S): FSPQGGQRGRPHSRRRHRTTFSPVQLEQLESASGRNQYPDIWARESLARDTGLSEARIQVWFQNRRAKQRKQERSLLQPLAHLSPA
# [14] = biological target: MSX2 (Homo sapiens, UniProt P35548 130-214, F161Y)
# MSX2 (Homo sapiens, UniProt P35548 130-214, F161Y), sequence (P35548 130-214 F161Y): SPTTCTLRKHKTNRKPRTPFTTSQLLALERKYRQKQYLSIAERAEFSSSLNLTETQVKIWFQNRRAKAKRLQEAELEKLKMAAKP
# [15] = biological target: T6, PAX4 (Homo sapiens, UniProt O43316 9-242, R227W)
# T6 sequence: T1 sequence with K192R, R219W
# [16] = biological target: HOXC9 (Homo sapiens, UniProt P31274 178-260, K195R)
# HOXC9 (Homo sapiens, UniProt P31274 178-260, K195R), sequence (P31274 178-260 K195R): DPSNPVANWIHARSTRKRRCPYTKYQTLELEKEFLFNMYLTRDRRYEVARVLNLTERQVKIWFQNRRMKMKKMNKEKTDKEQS
# [17] = biological target: HOXC9 (Homo sapiens, UniProt P31274 178-260)
# HOXC9 (Homo sapiens, UniProt P31274 178-260), sequence (P31274 178-260): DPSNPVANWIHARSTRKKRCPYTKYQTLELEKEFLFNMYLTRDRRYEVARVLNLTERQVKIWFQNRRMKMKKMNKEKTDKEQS
# [18] = biological target: HOXC9 (Homo sapiens, UniProt P31274 178-260, R193K)
# HOXC9 (Homo sapiens, UniProt P31274 178-260, R193K), sequence (P31274 178-260 R193K): as the sequence (P31274 178-260) above, with R16K counted along it
# [19] = biological target: HOXC9 (Homo sapiens, UniProt P31274 178-260, R222W)
# HOXC9 (Homo sapiens, UniProt P31274 178-260, R222W), sequence (P31274 178-260 R222W): as the sequence (P31274 178-260) above, with R45W counted along it
# [20] = biological target: PRRX1 (Homo sapiens, UniProt P54821 80-166, F113S)
# PRRX1 (Homo sapiens, UniProt P54821 80-166, F113S), sequence (P54821 80-166 F113S): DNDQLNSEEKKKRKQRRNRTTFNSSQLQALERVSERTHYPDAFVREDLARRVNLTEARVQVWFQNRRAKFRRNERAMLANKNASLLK
# [21] = biological target: PRRX1 (Homo sapiens, UniProt P54821 80-166)
# PRRX1 (Homo sapiens, UniProt P54821 80-166), sequence (P54821 80-166): as the sequence (P54821 80-166 F113S) above, with S34F counted along it
# [22] = biological target: ALX4 (Homo sapiens, UniProt Q9H161 200-286)
# ALX4 (Homo sapiens, UniProt Q9H161 200-286), sequence (Q9H161 200-286): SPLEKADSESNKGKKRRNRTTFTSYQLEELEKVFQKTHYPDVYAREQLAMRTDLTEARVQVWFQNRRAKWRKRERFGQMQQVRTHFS
# [23] = biological target: HOXB6 (Homo sapiens, UniProt P17509 132-218, K202E)
# HOXB6, sequence (P17509 132-218 K202E): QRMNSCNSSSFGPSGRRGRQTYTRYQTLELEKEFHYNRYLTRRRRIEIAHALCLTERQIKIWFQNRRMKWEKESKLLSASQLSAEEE
# [24] = biological target: ALX4 (Homo sapiens, UniProt Q9H161 200-286, Q225E)
# ALX4 (Homo sapiens, UniProt Q9H161 200-286, Q225E), sequence (Q9H161 200-286 Q225E): as the sequence (Q9H161 200-286) above, with Q26E counted along it
# [25] = biological target: ALX1 (Homo sapiens, UniProt Q15699 118-204, L144V)
# ALX1, sequence (Q15699 118-204 L144V): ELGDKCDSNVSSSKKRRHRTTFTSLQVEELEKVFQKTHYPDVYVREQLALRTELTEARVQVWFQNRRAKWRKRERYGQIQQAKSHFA
# [26] = biological target: ALX3 (Homo sapiens, UniProt O95076 139-225, N203Q)
# ALX3 (Homo sapiens, UniProt O95076 139-225, N203Q), sequence (O95076 139-225 N203Q): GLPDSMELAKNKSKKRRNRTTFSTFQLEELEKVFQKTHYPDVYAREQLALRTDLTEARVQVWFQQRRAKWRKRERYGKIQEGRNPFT
# [27] = biological target: ALX3 (Homo sapiens, UniProt O95076 139-225)
# ALX3 (Homo sapiens, UniProt O95076 139-225), sequence (O95076 139-225): as the sequence (O95076 139-225 N203Q) above, with Q65N counted along it
# [28] = biological target: ALX3 (Homo sapiens, UniProt O95076 139-225, L168Q)
# ALX3 (Homo sapiens, UniProt O95076 139-225, L168Q), sequence (O95076 139-225 L168Q): as the sequence (O95076 139-225 N203Q) above, with L30Q, Q65N counted along it
# [29] = biological target: ALX3 (Homo sapiens, UniProt O95076 139-225, L168V)
# ALX3 (Homo sapiens, UniProt O95076 139-225, L168V), sequence (O95076 139-225 L168V): as the sequence (O95076 139-225 N203Q) above, with L30V, Q65N counted along it
# [30] = biological target: HESX1 (Homo sapiens, UniProt Q9UBX0 95-180, F115L)
# HESX1, sequence (Q9UBX0 95-180 F115L): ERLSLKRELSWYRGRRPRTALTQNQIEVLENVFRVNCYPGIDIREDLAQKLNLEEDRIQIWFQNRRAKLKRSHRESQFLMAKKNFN
# [31] = biological target: ALX3 (Homo sapiens, UniProt O95076 139-225, N203S)
# ALX3 (Homo sapiens, UniProt O95076 139-225, N203S), sequence (O95076 139-225 N203S): as the sequence (O95076 139-225 N203Q) above, with Q65S counted along it
# [32] = biological target: HOXC10 (Homo sapiens, UniProt Q9NYD6 254-340)
# HOXC10 (Homo sapiens, UniProt Q9NYD6 254-340), sequence (Q9NYD6 254-340): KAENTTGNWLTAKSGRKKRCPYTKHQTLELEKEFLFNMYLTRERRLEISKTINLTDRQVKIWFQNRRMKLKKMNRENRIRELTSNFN
# [33] = biological target: HOXC10 (Homo sapiens, UniProt Q9NYD6 254-340, K271E)
# HOXC10 (Homo sapiens, UniProt Q9NYD6 254-340, K271E), sequence (Q9NYD6 254-340 K271E): as the sequence (Q9NYD6 254-340) above, with K18E counted along it
# HOXB9 (Homo sapiens, UniProt P17482 171-250, T197M), sequence (P17482 171-250 T197M): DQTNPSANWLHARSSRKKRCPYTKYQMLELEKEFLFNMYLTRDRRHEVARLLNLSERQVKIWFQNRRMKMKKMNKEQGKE
sequence,measurement,setting,value
GCTCTCCC,binding signal,[1],"8.34 upbm affinity estimate (log intensity, higher = more binding, comparable within an allelic series)"
same,binding signal,[2],"9.21 upbm affinity estimate (log intensity, higher = more binding, comparable within an allelic series)"
same,binding signal,[3],"9.22 upbm affinity estimate (log intensity, higher = more binding, comparable within an allelic series)"
same,binding signal,[4],"8.35 upbm affinity estimate (log intensity, higher = more binding, comparable within an allelic series)"
same,binding signal,[5],"9.54 upbm affinity estimate (log intensity, higher = more binding, comparable within an allelic series)"
same,binding signal,[6],"9.3 upbm affinity estimate (log intensity, higher = more binding, comparable within an allelic series)"
same,binding signal,[7],"9.23 upbm affinity estimate (log intensity, higher = more binding, comparable within an allelic series)"
same,binding signal,[8],"9.45 upbm affinity estimate (log intensity, higher = more binding, comparable within an allelic series)"
same,binding signal,[9],"9.16 upbm affinity estimate (log intensity, higher = more binding, comparable within an allelic series)"
same,binding signal,[10],"6.88 upbm affinity estimate (log intensity, higher = more binding, comparable within an allelic series)"
same,binding signal,[11],"6.87 upbm affinity estimate (log intensity, higher = more binding, comparable within an allelic series)"
same,binding signal,[12],"8.35 upbm affinity estimate (log intensity, higher = more binding, comparable within an allelic series)"
same,binding signal,[13],"6.53 upbm affinity estimate (log intensity, higher = more binding, comparable within an allelic series)"
same,binding signal,[14],"9.57 upbm affinity estimate (log intensity, higher = more binding, comparable within an allelic series)"
same,binding signal,[15],"9.27 upbm affinity estimate (log intensity, higher = more binding, comparable within an allelic series)"
ATAAAATG,binding signal,[1],"9.81 upbm affinity estimate (log intensity, higher = more binding, comparable within an allelic series)"
same,binding signal,[16],"12.5 upbm affinity estimate (log intensity, higher = more binding, comparable within an allelic series)"
same,binding signal,[4],"11.7 upbm affinity estimate (log intensity, higher = more binding, comparable within an allelic series)"
same,binding signal,[17],"12.6 upbm affinity estimate (log intensity, higher = more binding, comparable within an allelic series)"
same,binding signal,[18],"12.6 upbm affinity estimate (log intensity, higher = more binding, comparable within an allelic series)"
same,binding signal,[12],"11.6 upbm affinity estimate (log intensity, higher = more binding, comparable within an allelic series)"
same,binding signal,[19],"11 upbm affinity estimate (log intensity, higher = more binding, comparable within an allelic series)"
CAGAAGCC,binding signal,[1],"8.6 upbm affinity estimate (log intensity, higher = more binding, comparable within an allelic series)"
same,binding signal,[20],"9.41 upbm affinity estimate (log intensity, higher = more binding, comparable within an allelic series)"
same,binding signal,[4],"8.72 upbm affinity estimate (log intensity, higher = more binding, comparable within an allelic series)"
same,binding signal,[12],"8.73 upbm affinity estimate (log intensity, higher = more binding, comparable within an allelic series)"
same,binding signal,[21],"9.47 upbm affinity estimate (log intensity, higher = more binding, comparable within an allelic series)"
ATAAATTA,binding signal,[1],"9.96 upbm affinity estimate (log intensity, higher = more binding, comparable within an allelic series)"
same,binding signal,[22],"13.6 upbm affinity estimate (log intensity, higher = more binding, comparable within an allelic series)"
same,binding signal,[2],"11.7 upbm affinity estimate (log intensity, higher = more binding, comparable within an allelic series)"
same,binding signal,[20],"11.2 upbm affinity estimate (log intensity, higher = more binding, comparable within an allelic series)"
same,binding signal,[3],"12.2 upbm affinity estimate (log intensity, higher = more binding, comparable within an allelic series)"
same,binding signal,[23],"10 upbm affinity estimate (log intensity, higher = more binding, comparable within an allelic series)"
same,binding signal,[24],"12.6 upbm affinity estimate (log intensity, higher = more binding, comparable within an allelic series)"
same,binding signal,[25],"11.4 upbm affinity estimate (log intensity, higher = more binding, comparable within an allelic series)"
same,binding signal,[26],"8.61 upbm affinity estimate (log intensity, higher = more binding, comparable within an allelic series)"
same,binding signal,[6],"11.8 upbm affinity estimate (log intensity, higher = more binding, comparable within an allelic series)"
same,binding signal,[7],"10.7 upbm affinity estimate (log intensity, higher = more binding, comparable within an allelic series)"
same,binding signal,[27],"12.3 upbm affinity estimate (log intensity, higher = more binding, comparable within an allelic series)"
same,binding signal,[9],"11 upbm affinity estimate (log intensity, higher = more binding, comparable within an allelic series)"
same,binding signal,[28],"10.2 upbm affinity estimate (log intensity, higher = more binding, comparable within an allelic series)"
same,binding signal,[19],"11 upbm affinity estimate (log intensity, higher = more binding, comparable within an allelic series)"
same,binding signal,[29],"9.72 upbm affinity estimate (log intensity, higher = more binding, comparable within an allelic series)"
same,binding signal,[30],"7.82 upbm affinity estimate (log intensity, higher = more binding, comparable within an allelic series)"
same,binding signal,[15],"11 upbm affinity estimate (log intensity, higher = more binding, comparable within an allelic series)"
same,binding signal,[31],"8.71 upbm affinity estimate (log intensity, higher = more binding, comparable within an allelic series)"
same,binding signal,[21],"13.3 upbm affinity estimate (log intensity, higher = more binding, comparable within an allelic series)"
GGTCCCGA,binding signal,[1],"8.6 upbm affinity estimate (log intensity, higher = more binding, comparable within an allelic series)"
same,binding signal,[16],"9.69 upbm affinity estimate (log intensity, higher = more binding, comparable within an allelic series)"
same,binding signal,[4],"8.47 upbm affinity estimate (log intensity, higher = more binding, comparable within an allelic series)"
same,binding signal,[17],"9.62 upbm affinity estimate (log intensity, higher = more binding, comparable within an allelic series)"
same,binding signal,[18],"9.59 upbm affinity estimate (log intensity, higher = more binding, comparable within an allelic series)"
same,binding signal,[12],"8.44 upbm affinity estimate (log intensity, higher = more binding, comparable within an allelic series)"
same,binding signal,[19],"9.74 upbm affinity estimate (log intensity, higher = more binding, comparable within an allelic series)"
CTCACGGC,binding signal,[1],"8.44 upbm affinity estimate (log intensity, higher = more binding, comparable within an allelic series)"
same,binding signal,[32],"10 upbm affinity estimate (log intensity, higher = more binding, comparable within an allelic series)"
same,binding signal,[4],"8.41 upbm affinity estimate (log intensity, higher = more binding, comparable within an allelic series)"
same,binding signal,[5],"9.58 upbm affinity estimate (log intensity, higher = more binding, comparable within an allelic series)"
same,binding signal,[26],"7.72 upbm affinity estimate (log intensity, higher = more binding, comparable within an allelic series)"
same,binding signal,[33],"10 upbm affinity estimate (log intensity, higher = more binding, comparable within an allelic series)"
same,binding signal,[8],"9.43 upbm affinity estimate (log intensity, higher = more binding, comparable within an allelic series)"
same,binding signal,[27],"7.47 upbm affinity estimate (log intensity, higher = more binding, comparable within an allelic series)"
same,binding signal,[28],"7.78 upbm affinity estimate (log intensity, higher = more binding, comparable within an allelic series)"
same,binding signal,[12],"8.46 upbm affinity estimate (log intensity, higher = more binding, comparable within an allelic series)"
same,binding signal,[29],"7.81 upbm affinity estimate (log intensity, higher = more binding, comparable within an allelic series)"
same,binding signal,[14],"9.43 upbm affinity estimate (log intensity, higher = more binding, comparable within an allelic series)"
same,binding signal,[31],"7.72 upbm affinity estimate (log intensity, higher = more binding, comparable within an allelic series)"
